Results: PubChem BioAssay (Tox21)
Records with an inconclusive call do not appear. The source made the active and inactive calls. Unless noted, calls come from the whole dose curve; as a rule, active = well fitted curve in the direction sought with a large enough effect in the repeat runs; inconclusive = weak or mixed curves; inactive = no such curve, though single readings can be large; an effect the other way counts as inactive or inconclusive.

Columns and labels:
[1] = A CellTox Green Cytotoxicity Assay to monitor cytotoxicity in HepG2 cells - 8 hour (AID 1224890); note: nearly all actives have a fitted effect of over 45% in size
In short: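 Cells and non-lytic dye reagent are dispensed together (600 HepG2 cells/well) and incubated 5 h before DMSO compound transfer. Kinetic fluorescence is then recorded in the same wells during 40 h at 37 C.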

[2] = qHTS assay to identify small molecule antagonists of the estrogen receptor alpha (ER-alpha) signaling pathway using the BG1 cell line in the presence of 0.1 nM 17-beta-estradiol - cell viability counter screen (AID 1259241); note: nearly all actives have a fitted effect of over 40% in size
In short: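 Viability in VM7Luc4E2 cells after 22 hr compound exposure under 0.1 nM 17beta-estradiol stimulation, by CellTiter-Fluor.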

[3] = qHTS assay to identify small molecule antagonists of the androgen receptor (AR) signaling pathway using the MDA cell line in the presence of 0.5 nM R1881 - cell viability counter screen (AID 1259242); note: nearly all actives have a fitted effect of over 45% in size
In short: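 Steps: plate MDA-kb2 cells, rest 5 hr at 37C without CO2; pin in compounds in DMSO; add R1881 to 0.5 nM final; incubate 16 hr; add CellTiter-Fluor, 30 min; read fluorescence.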

[4] = molecular target: Estrogen receptor (Homo sapiens) (UniProt P03372); assay: qHTS assay to identify small molecule antagonists of the estrogen receptor alpha (ER-alpha) signaling pathway using the BG1 cell line in the presence of 0.1 nM 17-beta-estradiol (AID 1259244); note: nearly all actives have a fitted effect of over 50% in size
Sequence of Estrogen receptor (Homo sapiens) (P03372 whole entry, looked up): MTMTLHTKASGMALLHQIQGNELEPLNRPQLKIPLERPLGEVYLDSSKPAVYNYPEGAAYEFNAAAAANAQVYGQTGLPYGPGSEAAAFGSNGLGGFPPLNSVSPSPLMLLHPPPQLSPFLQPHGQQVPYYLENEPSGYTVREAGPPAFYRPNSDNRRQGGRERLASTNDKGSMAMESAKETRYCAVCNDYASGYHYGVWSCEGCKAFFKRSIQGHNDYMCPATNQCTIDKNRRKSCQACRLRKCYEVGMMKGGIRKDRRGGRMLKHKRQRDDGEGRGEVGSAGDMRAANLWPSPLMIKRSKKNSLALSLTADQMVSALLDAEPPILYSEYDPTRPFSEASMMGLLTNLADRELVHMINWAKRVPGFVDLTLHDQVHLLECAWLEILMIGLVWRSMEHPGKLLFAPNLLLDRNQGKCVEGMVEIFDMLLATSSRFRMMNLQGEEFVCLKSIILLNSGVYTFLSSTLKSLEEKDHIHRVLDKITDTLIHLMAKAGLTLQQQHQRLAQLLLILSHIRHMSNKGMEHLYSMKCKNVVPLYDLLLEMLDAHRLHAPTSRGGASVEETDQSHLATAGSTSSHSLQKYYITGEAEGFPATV
In short: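 Antagonist mode: compounds in DMSO are pinned onto VM7Luc4E2 reporter cells, 0.1 nM final 17beta-estradiol is added, and after 22 h at 37C luciferase luminescence is measured with ONE-Glo.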

[5] = qHTS assay to identify small molecule phospholipidosis (PLD) inducers (AID 1259344; active = well fitted curve in the direction sought with a large enough effect; an effect the other way counts as inactive or inconclusive)
In short: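 Phospholipid accumulation was scored by imaging: fixed, Hoechst-counterstained HepG2 cells stained with LipidTOX Red after 24 h compound exposure at 37 C. Read-outs were pit count and pit intensity per well or per cell, with amiodarone and DMSO controls.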

[6] = qHTS assay to identify small molecule HDAC inhibitors (AID 1259364);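 note: wild-type HCT-116 cells with endogenous class I/II HDAC activity; top concentration of the series differs between compounds; nearly all actives have a fitted effect of over 45% in size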
In short: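 Cells (HCT-116, wild type) are seeded at 1,500 per well, incubated overnight, treated with compound in DMSO for 2 hr, then developed with HDAC-Glo I/II reagent for 30 min at room temperature.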

[7] = qHTS assay to identify small molecule HDAC inhibitors - cell viability counter screen (AID 1259365); note: series mostly up to about 92 µM; nearly all actives have a fitted effect of over 50% in size
In short: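 Cytotoxicity was gauged in wild-type HCT-116 cells after a brief 2hr treatment with DMSO-dissolved compounds at 37C and 5% CO2, using CellTiter-Glo luminescence developed for 30min at room temperature.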

[8] = qHTS assay to identify small molecule agonists of the sonic hedgehog signaling (Shh) pathway - cell viability counter screen (AID 1259366); note: nearly all actives have a fitted effect of over 50% in size
In short: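 Stable Gli1-Luc NIH/3T3 clone, 2,000 cells/well. Compound exposure 24hr at 37C. Read-out: CellTiter-Fluor fluorescence.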

[9] = qHTS assay to identify small molecule antagonists of the sonic hedgehog signaling (Shh) pathway - cell viability counter screen (AID 1259367); note: nearly all actives have a fitted effect of over 55% in size
In short: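 Viability was read by CellTiter-Fluor fluorescence in the same wells, reagent added 23 hr into compound treatment and incubated 1 hr at 37C. The 3T3 Gli1-Luc reporter cells (2,000/well) received conditioned medium after compound and ran 24 hr.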

[10] = qHTS assay to identify small molecule agonists of the sonic hedgehog signaling (Shh) pathway (AID 1259368; calls by dose curve;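 note: NIH/3T3-derived 3T3Gli1-Luc cells carrying a stable Gli1-driven firefly luciferase reporter; series mostly up to about 92 µM; nearly all actives have a fitted effect of over 15% in size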)
In short: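 Cells of a mouse NIH/3T3 clone stably expressing luciferase under the Gli1 transcriptional response element are exposed to test chemicals for 24 hr at 37 C. Pathway activation is detected as a rise in luminescence.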

[11] = molecular target: Estrogen receptor beta (Homo sapiens) (UniProt Q92731); assay: qHTS assay to identify small molecule agonists of the estrogen receptor beta (ER-beta) signaling pathway (AID 1259377; active = well fitted activation curve with a large enough effect in the signal ratio in the repeat runs, not every such curve was filed as active; the % refers to the signal ratio)
Sequence of Estrogen receptor beta (Homo sapiens) (Q92731 whole entry, looked up): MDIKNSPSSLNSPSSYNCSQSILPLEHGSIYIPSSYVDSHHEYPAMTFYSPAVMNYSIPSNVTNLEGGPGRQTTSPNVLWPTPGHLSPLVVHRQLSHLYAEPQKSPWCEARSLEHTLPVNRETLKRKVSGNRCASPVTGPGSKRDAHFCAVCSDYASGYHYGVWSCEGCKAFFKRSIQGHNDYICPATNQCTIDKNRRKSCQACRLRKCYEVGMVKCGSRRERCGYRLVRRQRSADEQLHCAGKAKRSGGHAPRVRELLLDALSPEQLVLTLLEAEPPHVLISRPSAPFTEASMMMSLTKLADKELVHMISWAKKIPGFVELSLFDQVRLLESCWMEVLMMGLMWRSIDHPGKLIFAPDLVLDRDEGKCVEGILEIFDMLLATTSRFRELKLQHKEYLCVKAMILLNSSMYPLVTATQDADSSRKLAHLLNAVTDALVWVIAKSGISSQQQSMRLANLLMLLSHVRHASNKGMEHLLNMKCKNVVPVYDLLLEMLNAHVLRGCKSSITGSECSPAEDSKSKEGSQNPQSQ
In short: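 Measured by fluorescence intensity from a B/G FRET beta-lactamase substrate (2 h, room temperature) in ER-beta-UAS-bla HEK293T cells treated with DMSO-dissolved compounds for 16 hr at 37C and 5% CO2.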

[12] = qHTS assay to identify small molecule agonists of the androgen receptor (AR) signaling pathway in the presence of an antagonist - cell viability counter screen (AID 1259379);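 note: MDA-kb2 human breast cancer cells carrying an MMTV luciferase reporter; series mostly up to about 92 µM; nearly all actives have a fitted effect of over 25% in size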
In short: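 Cytotoxicity is assessed by CellTiter-Fluor in MDA-kb2 cells carrying an MMTV-driven luciferase reporter. Cells receive 3.0uM nilutamide plus compounds at 15 concentrations and incubate 16 hr at 37C without CO2 before fluorescence reading.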

[13] = qHTS assay to identify small molecule agonists of the estrogen receptor beta (ER-beta) signaling pathway - cell viability counter screen (AID 1259380); note: nearly all actives have a fitted effect of over 30% in size
In short: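 Cytotoxicity is measured in parallel with the reporter screen: after 16 hr compound exposure at 37C and a 2 hr LiveBLAzer step, CellTiter-Glo is added to the same ER-beta-UAS-bla HEK293T wells and luminescence read after 30 min.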

[14] = qHTS assay to identify small molecule antagonists of the estrogen receptor beta (ER-beta) signaling pathway - cell viability counter screen (AID 1259382);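 note: HEK293T cells carrying ER-beta-UAS-bla reporter stimulated with estradiol; series mostly up to about 92 µM; nearly all actives have a fitted effect of over 55% in size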
In short: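 Cytotoxicity counter screen multiplexed with the beta-lactamase antagonist assay: GripTite HEK293T ER-beta-bla cells were treated 16 hr with test chemicals in the presence of 1nM 17-beta-estradiol, and viability was measured by CellTiter-Glo.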

[15] = molecular target: Estrogen receptor (Homo sapiens) (UniProt P03372); assay: qHTS assay to identify small molecule agonists of the estrogen receptor alpha (ER-alpha) signaling pathway in the presence of an antagonist (AID 1259383; calls by dose curve; note: top concentration of the series differs between compounds; nearly all actives have a fitted effect of over 15% in size)
In short: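 Agonist-mode confirmation in the presence of the ER antagonist ICI-182,780 at 10.0nM final. Breast-derived VM7Luc4E2 reporter cells were exposed to compounds for 22hr, and ERE-driven luciferase was quantified by luminescence.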

[16] = qHTS assay to identify small molecule agonists or antagonists of the thyroid stimulating hormone receptor (TSHR) signaling pathway - wild type cell line counter screen (AID 1259384; calls by dose curve)
In short: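 Counter screen in untransfected Hek293: compounds (15-point titration, triplicate) plus phosphodiesterase inhibitor Ro20-1724 added after 18 h plating; 30 min RT. Intracellular cAMP via competitive d2/cryptate immunoassay, 1 h incubation.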

[17] = qHTS assay to identify small molecule antagonists of the sonic hedgehog signaling (Shh) pathway (AID 1259369; calls by dose curve; note: nearly all actives have a fitted effect of over 45% in size)
In short: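 Cells are plated and held 4hr at 37 C, compounds (DMSO) are pinned in, conditioned medium is added to stimulate the pathway, and after 24hr luciferase reagent is added for 30min before luminescence is read.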

[18] = molecular target: Androgen receptor (Homo sapiens) (UniProt P10275); assay: qHTS assay to identify small molecule antagonists of the androgen receptor (AR) signaling pathway using the MDA cell line in the presence of 0.5 nM R1881 (AID 1259243); note: nearly all actives have a fitted effect of over 50% in size
Sequence of Androgen receptor (Homo sapiens) (P10275 whole entry, looked up): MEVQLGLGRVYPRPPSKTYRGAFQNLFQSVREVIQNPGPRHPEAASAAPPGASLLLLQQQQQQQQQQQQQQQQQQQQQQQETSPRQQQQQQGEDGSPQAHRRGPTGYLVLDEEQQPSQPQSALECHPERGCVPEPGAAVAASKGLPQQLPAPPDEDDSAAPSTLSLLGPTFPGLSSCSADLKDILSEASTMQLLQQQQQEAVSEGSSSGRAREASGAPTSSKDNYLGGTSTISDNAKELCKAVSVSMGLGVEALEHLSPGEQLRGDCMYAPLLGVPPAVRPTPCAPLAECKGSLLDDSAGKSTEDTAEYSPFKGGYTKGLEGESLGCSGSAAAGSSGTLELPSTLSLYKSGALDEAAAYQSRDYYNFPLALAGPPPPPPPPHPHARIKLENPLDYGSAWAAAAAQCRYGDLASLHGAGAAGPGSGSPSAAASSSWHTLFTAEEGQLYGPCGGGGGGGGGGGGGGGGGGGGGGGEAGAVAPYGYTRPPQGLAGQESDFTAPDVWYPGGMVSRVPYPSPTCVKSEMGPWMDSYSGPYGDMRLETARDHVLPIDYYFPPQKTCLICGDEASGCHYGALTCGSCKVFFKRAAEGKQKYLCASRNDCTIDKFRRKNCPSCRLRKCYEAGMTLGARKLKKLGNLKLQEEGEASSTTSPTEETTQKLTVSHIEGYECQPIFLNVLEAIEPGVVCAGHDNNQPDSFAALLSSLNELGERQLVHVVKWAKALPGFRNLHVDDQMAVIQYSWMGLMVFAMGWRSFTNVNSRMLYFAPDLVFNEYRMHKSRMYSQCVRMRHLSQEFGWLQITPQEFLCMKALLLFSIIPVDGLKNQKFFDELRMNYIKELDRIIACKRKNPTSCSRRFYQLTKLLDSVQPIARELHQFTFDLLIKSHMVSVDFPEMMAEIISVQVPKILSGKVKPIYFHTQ
In short: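 Stably transfected MDA-kb2 cells express luciferase from an MMTV promoter bearing both AR and GR response elements. Compounds plus 0.5 nM R1881 (final) were incubated 16 hr at 37C without CO2, then luminescence measured.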

[19] = molecular target: Estrogen receptor beta (Homo sapiens) (UniProt Q92731); assay: qHTS assay to identify small molecule antagonists of the estrogen receptor beta (ER-beta) signaling pathway (AID 1259378; active = well fitted inhibition curve with a large enough effect in the signal ratio in the repeat runs, not every such curve was filed as active; the % refers to the signal ratio)
In short: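 Antagonist mode: compounds added to beta-lactamase reporter HEK293T ER-beta-UAS cells stimulated with E2 (1nM final), 16 hr at 37C. LiveBLAzer B/G FRET substrate, 2 hours room temperature, fluorescence read-out.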

[20] = molecular target: Androgen receptor (Homo sapiens) (UniProt P10275); assay: qHTS assay to identify small molecule agonists of the androgen receptor (AR) signaling pathway in the presence of an antagonist (AID 1259381; calls by dose curve; note: nearly all actives have a fitted effect of over 15% in size)
In short: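 Agonist-mode confirmation screen: human MDA-kb2 cells stably expressing luciferase under an MMTV promoter bearing AR and GR response elements, co-treated with 3.0uM nilutamide (final). Luminescence measured after 16hr compound incubation.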

Measured: Potency

COc1cc2c(cc1OC)[C@@H]1CC(=O)[C@@H](CC(C)C)CN1CC2
not listed: [17] | [18] | [19] | [20]
inactive: all other assays above

COCCOC(=O)C1=C(C)NC(C)=C(C(=O)OC(C)C)C1c1cccc([N+](=O)[O-])c1 (stereo not given)
not listed: [11] | [18] | [19] | [20]
inactive: all other assays above

CC(C)(C)c1nnc(NS(=O)(=O)c2ccc(N)cc2)s1
not listed: [4] | [5] | [8]
inactive: all other assays above

COC(=O)c1ccccc1C(=O)c1ccc(OCCN2CCCCC2)cc1
not listed: [13] | [18] | [20]
inactive: all other assays above

CN(C)C(=O)CNC(=O)Cc1ccccc1
not listed: [13] | [18] | [20]
inactive: all other assays above

CC(CO)c1ccccc1 (stereo not given)
not listed: [4] | [5] | [9] | [11] | [13] | [14]
inactive: all other assays above

CCOC(=O)[C@H](CCc1ccccc1)N[C@@H](C)C(=O)N1C(=O)N(C)C[C@H]1C(=O)O
not listed: [13] | [18] | [20]
inactive: all other assays above

NNc1nnc(NN)c2ccccc12
not listed: [9] | [15] | [18] | [20]
inactive: all other assays above
